PubChem BioAssay (NCI)
The panel holds about 83,000 compounds, 20% with a hit somewhere; the sample as a whole holds those more often.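 Negative percent growth values reflect cell death: -40 means 40% of the cells present at the start died, and -100 means all died.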 Activity calls are given as the source filed them. How the source made its calls: active means growth percent below 10; inactive means the rest.

How the values were obtained:
Assay in all cases: NCI-60 one-dose screen, 48 h (100 = growth as untreated, 0 = no growth, -100 = all killed)
Conditions in all cases: 10 µM unless noted
DU-145 prostate = test system: DU-145 prostate
K-562 leukemia = test system: K-562 leukemia
MALME-3M melanoma = test system: MALME-3M melanoma
MDA-MB-231 breast = test system: MDA-MB-231 breast
RXF 393 renal = test system: RXF 393 renal
SF-268 CNS = test system: SF-268 CNS
SF-295 CNS = test system: SF-295 CNS
SF-539 CNS = test system: SF-539 CNS
UACC-257 melanoma = test system: UACC-257 melanoma
M14 melanoma = test system: M14 melanoma

Measured: growth

O=C(Nc1ccc2[nH]ncc2c1)c1csc(Nc2ccccc2)n1
inactive: DU-145 prostate 21.4% | K-562 leukemia 20.7% | MALME-3M melanoma 69% | MDA-MB-231 breast 58.5% | RXF 393 renal 12.9% | SF-268 CNS 56.6% | SF-295 CNS 22.6% | SF-539 CNS 22.5% | UACC-257 melanoma 77.2% | M14 melanoma 24.5%

COC(=O)CNC(=O)c1ccc(NC(=O)c2[nH]c(C)c(Cl)c2Cl)c(O[C@H]2CCNC2)c1
inactive: DU-145 prostate 110% | K-562 leukemia 90.7% | MALME-3M melanoma 109% | MDA-MB-231 breast 105% | RXF 393 renal 111% | SF-268 CNS 102% | SF-295 CNS 105% | SF-539 CNS 98% | UACC-257 melanoma 103% | M14 melanoma 107%

COc1ccc(-c2cn(Cc3ccc4c(Br)cc(Br)c(O)c4n3)nn2)cc1
inactive: DU-145 prostate 89.7% | K-562 leukemia 39.1% | MALME-3M melanoma 82.7% | MDA-MB-231 breast 93.9% | RXF 393 renal 91.8% | SF-268 CNS 91.3% | SF-295 CNS 104% | SF-539 CNS 101% | UACC-257 melanoma 87.9% | M14 melanoma 83.3%

Cc1ccc(S(=O)(=O)c2nc(-c3ccccc3)oc2S(C)=O)cc1 (stereo not given)
inactive: DU-145 prostate 47.3% | SF-268 CNS 55.9% | SF-295 CNS 84.3% | UACC-257 melanoma 46.5%
active: K-562 leukemia -31.1% | MALME-3M melanoma -76.8% | MDA-MB-231 breast 4.23% | RXF 393 renal -33.4% | SF-539 CNS -22% | M14 melanoma -80.6%

O=C(Nc1ncc(Cc2ccccc2)s1)c1ccc2c(c1)OCCO2
inactive: DU-145 prostate 15.2% | MALME-3M melanoma 57.9% | MDA-MB-231 breast 39.2% | RXF 393 renal 10.2% | SF-268 CNS 43.2% | SF-295 CNS 11.9% | UACC-257 melanoma 45.1% | M14 melanoma 18.6%
active: K-562 leukemia 8.32% | SF-539 CNS -10.4%

N#CC1=C(N)Oc2c(ccc3cccnc23)C1c1ccccc1 (stereo not given)
active: RXF 393 renal 4.49% | SF-539 CNS -39.6%
inactive: DU-145 prostate 17.6% | K-562 leukemia 17.2% | MALME-3M melanoma 47.9% | MDA-MB-231 breast 48.6% | SF-268 CNS 45.2% | SF-295 CNS 18.1% | UACC-257 melanoma 74.4% | M14 melanoma 20%

CCOC(=O)C1=C(c2ccccc2)N=C2N(c3ccccc3)N=C(C(C)=O)N2C1c1ccc(Br)cc1 (stereo not given)
inactive: DU-145 prostate 101% | K-562 leukemia 86.9% | MALME-3M melanoma 97.3% | MDA-MB-231 breast 89.2% | RXF 393 renal 66.8% | SF-268 CNS 92.6% | SF-295 CNS 90.3% | SF-539 CNS 96.3% | UACC-257 melanoma 93.4% | M14 melanoma 100%

C/C(=C(\c1ccc(OCCCN(C)C)cc1)c1ccc(OC(=O)Cc2ccccc2)cc1)c1ccc(Cl)cc1
active: K-562 leukemia 0.63% | M14 melanoma 7.02%
inactive: DU-145 prostate 80.7% | MALME-3M melanoma 87.6% | MDA-MB-231 breast 68.4% | RXF 393 renal 69.7% | SF-268 CNS 77.4% | SF-295 CNS 79.1% | SF-539 CNS 82% | UACC-257 melanoma 91.5%

O=C1CCc2c(sc3[nH]c(=S)n(-c4cc(C(F)(F)F)cc(C(F)(F)F)c4)c(=O)c23)C1
active: MALME-3M melanoma -16.7% | MDA-MB-231 breast -42.5% | RXF 393 renal -3.65% | SF-295 CNS -21.8% | SF-539 CNS -51.1% | UACC-257 melanoma -25.4%
inactive: DU-145 prostate 25.2% | K-562 leukemia 22.5% | SF-268 CNS 19.3% | M14 melanoma 23.6%

O=c1c(Cc2ccc(F)cc2)cc(-c2ccccc2)nn1C/C(=N/O)c1ccccc1
inactive: DU-145 prostate 79.6% | K-562 leukemia 29.2% | MALME-3M melanoma 35.8% | MDA-MB-231 breast 43.1% | RXF 393 renal 28.5% | SF-268 CNS 52.6% | SF-295 CNS 31.9% | SF-539 CNS 81.9% | UACC-257 melanoma 53.8% | M14 melanoma 37.5%

COc1cc(CNC(=O)CCCC/C=C/C(C)C)ccc1OCc1cn(-c2ccc(C(F)(F)F)cc2)nn1
inactive: DU-145 prostate 80.7% | K-562 leukemia 76.3% | MALME-3M melanoma 99.7% | MDA-MB-231 breast 70.7% | RXF 393 renal 65.6% | SF-268 CNS 87.8% | SF-295 CNS 90.9% | SF-539 CNS 81.9% | UACC-257 melanoma 98.2% | M14 melanoma 97.5%

Cc1c2cnccc2c(C)c2c1c1cc(C(=O)O)ccc1n2C
active: DU-145 prostate 4.3% | K-562 leukemia 9.3% | MALME-3M melanoma -31.8% | MDA-MB-231 breast 3.08% | RXF 393 renal -72.1% | SF-268 CNS 0.973% | SF-295 CNS -2.38% | SF-539 CNS -24.5% | UACC-257 melanoma -31.4% | M14 melanoma -0.906%

COCCNC(=O)Cc1cc(-c2ccc(Cl)cc2)n(-c2ccccc2)c1C
inactive: DU-145 prostate 101% | K-562 leukemia 64.7% | MALME-3M melanoma 93.7% | MDA-MB-231 breast 89.9% | RXF 393 renal 84.8% | SF-268 CNS 88.5% | SF-295 CNS 85.6% | SF-539 CNS 92.8% | UACC-257 melanoma 95.6% | M14 melanoma 88.1%

N#C/C(=N\Nc1ccccc1)C(=O)Nc1cc(-c2ccccc2)nn1-c1ccccc1
inactive: DU-145 prostate 51.5% | K-562 leukemia 25.9% | MDA-MB-231 breast 26.1% | RXF 393 renal 36.9% | SF-268 CNS 22.9% | SF-295 CNS 11.4% | SF-539 CNS 40.4% | UACC-257 melanoma 12.3% | M14 melanoma 33.7%
active: MALME-3M melanoma 4.67%

O=C(Nc1ncc(Cc2ccc(Cl)cc2)s1)c1ccc2c(c1)OCCO2
inactive: DU-145 prostate 16.6% | MALME-3M melanoma 57.8% | MDA-MB-231 breast 10.9% | SF-268 CNS 42.9% | SF-295 CNS 11.7% | UACC-257 melanoma 44.1% | M14 melanoma 17.3%
active: K-562 leukemia 8.41% | RXF 393 renal 3.74% | SF-539 CNS -4.99%

CCN1C(=O)N(CC)C2C1NN=c1s/c(=C\c3ccc(F)cc3)c(=O)n12 (stereo not given)
active: DU-145 prostate -11.2% | K-562 leukemia 8.05% | RXF 393 renal 5.29% | SF-539 CNS -14.9%
inactive: MALME-3M melanoma 49.9% | MDA-MB-231 breast 24.1% | SF-268 CNS 53.3% | SF-295 CNS 13.6% | UACC-257 melanoma 56% | M14 melanoma 12.6%

Cc1ccc(OCCOCCOCCOCCOc2ccc(C)n(O)c2=S)c(=S)n1O
inactive: DU-145 prostate 17.5% | K-562 leukemia 16.2% | MALME-3M melanoma 15.6% | MDA-MB-231 breast 34.9% | RXF 393 renal 38.6% | SF-268 CNS 11.4% | SF-295 CNS 18.2%
active: SF-539 CNS 5.23% | UACC-257 melanoma -9.07% | M14 melanoma -16.1%

COc1cc(/C=C/C(=O)c2ccc(-n3cc(CN4CCN(c5cc6c(cc5F)c(=O)c(C(=O)O)cn6C5CC5)CC4)nn3)cc2)cc(OC)c1OC
inactive: DU-145 prostate 92.3% | K-562 leukemia 60.7% | MALME-3M melanoma 87.7% | MDA-MB-231 breast 66.4% | RXF 393 renal 55.7% | SF-268 CNS 77.2% | SF-295 CNS 81.9% | SF-539 CNS 82.5% | UACC-257 melanoma 90.1% | M14 melanoma 88.1%

Cc1cc(=O)oc2cc(Oc3nc(-c4ccccc4)cn4c(-c5ccccc5)cnc34)ccc12
inactive: DU-145 prostate 68% | K-562 leukemia 61.8% | MDA-MB-231 breast 50.4% | RXF 393 renal 28.3% | SF-268 CNS 64.4% | SF-295 CNS 54.2% | SF-539 CNS 54.6% | UACC-257 melanoma 65.7% | M14 melanoma 67.7%
active: MALME-3M melanoma -9.77%

O=C(CN1C(=O)c2ccccc2S1(=O)=O)Nc1nc(-c2cc3ccccc3oc2=O)cs1
inactive: DU-145 prostate 108% | K-562 leukemia 100% | MALME-3M melanoma 101% | MDA-MB-231 breast 114% | RXF 393 renal 105% | SF-268 CNS 95.7% | SF-295 CNS 102% | SF-539 CNS 95.8% | UACC-257 melanoma 99.8% | M14 melanoma 106%

C#CCOc1ccc(C2=NN(CCCC)C3N=C(Cl)c4ncn(CCCC)c4N23)cc1OCC#C (stereo not given)
inactive: DU-145 prostate 94.1% | K-562 leukemia 71.2% | MALME-3M melanoma 107% | MDA-MB-231 breast 91.7% | RXF 393 renal 76.1% | SF-268 CNS 90.1% | SF-295 CNS 88.4% | SF-539 CNS 101% | UACC-257 melanoma 85.7% | M14 melanoma 92.2%

C=CN(C(=O)N1CCN(c2cc3c(cc2F)c(=O)c(C(=O)O)cn3C2CC2)CC1)c1nc(-c2ccc(C)cc2)cs1
inactive: DU-145 prostate 24.7% | K-562 leukemia 18.5% | MALME-3M melanoma 48.2% | MDA-MB-231 breast 21.5% | SF-268 CNS 26.3% | SF-539 CNS 20.2% | UACC-257 melanoma 54.2% | M14 melanoma 31.4%
active: RXF 393 renal 6.69% | SF-295 CNS -5.02%

C(CCCSC1=NCCN1)CCSC1=NCCN1
inactive: DU-145 prostate 109% | K-562 leukemia 116% | MALME-3M melanoma 104% | MDA-MB-231 breast 103% | RXF 393 renal 104% | SF-268 CNS 106% | SF-295 CNS 108% | SF-539 CNS 101% | UACC-257 melanoma 98.5% | M14 melanoma 99.3%

COc1cc(/C=C2\CN(S(=O)(=O)c3ccc(C)cc3)C/C(=C\c3cc(CN4CCCC4)c(O)c(OC)c3)C2=O)cc(CN2CCCC2)c1O
active: DU-145 prostate -12.5% | K-562 leukemia 1.26% | MALME-3M melanoma -81.5% | MDA-MB-231 breast -20.3% | RXF 393 renal -87.8% | SF-268 CNS 1.82% | SF-295 CNS -40.3% | SF-539 CNS -55.6% | M14 melanoma -66.4%
inactive: UACC-257 melanoma 57.7%

CN(Cc1ccccc1)c1nc(Cl)c(C2CC(c3ccc(Cl)cc3)=NN2c2cc(Cl)cc(Cl)c2)s1 (stereo not given)
inactive: DU-145 prostate 109% | K-562 leukemia 87% | MALME-3M melanoma 97.3% | MDA-MB-231 breast 110% | RXF 393 renal 104% | SF-268 CNS 100% | SF-295 CNS 95.3% | SF-539 CNS 106% | UACC-257 melanoma 110% | M14 melanoma 96.1%

COC(=O)c1nc(-c2ccc(C)cc2)oc1N1CCOCC1
inactive: DU-145 prostate 98.1% | K-562 leukemia 95.6% | MALME-3M melanoma 115% | MDA-MB-231 breast 105% | RXF 393 renal 89.6% | SF-268 CNS 98.1% | SF-295 CNS 99% | SF-539 CNS 95.9% | UACC-257 melanoma 100% | M14 melanoma 102%

O=[N+]([O-])c1ccc(N/N=C\c2cc(Cl)ccc2O)nc1
inactive: DU-145 prostate 39.4% | K-562 leukemia 17.8% | MALME-3M melanoma 25.6% | MDA-MB-231 breast 48.8% | RXF 393 renal 50.2% | SF-268 CNS 33.3% | SF-295 CNS 29.9% | SF-539 CNS 29.8% | UACC-257 melanoma 30.2% | M14 melanoma 17.1%
